Measured values published in PubChem BioAssay (NCI).
Compounds without any hit were thinned out: in the full panel of roughly 83,000, 20% have a hit.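 Compound tested at a single concentration for 48 hours in 96-well plates; a percent growth value below 10 was scored as active.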 The source made the active and inactive calls.

Columns and labels:
Experiment in all cases: NCI-60 one-dose screen, 48 h (100 = growth as untreated, 0 = no growth, -100 = all killed)
Conditions in all cases: 10 µM unless noted
HCT-15 colon = tested on: HCT-15 colon
HT29 colon = tested on: HT29 colon
SNB-75 CNS = tested on: SNB-75 CNS
SNB-19 CNS = tested on: SNB-19 CNS
U251 CNS = tested on: U251 CNS
PC-3 prostate = tested on: PC-3 prostate
SK-MEL-5 melanoma = tested on: SK-MEL-5 melanoma
UACC-62 melanoma = tested on: UACC-62 melanoma
SK-MEL-28 melanoma = tested on: SK-MEL-28 melanoma
LOX IMVI melanoma = tested on: LOX IMVI melanoma

Measured: growth

CC(C)[N+](C)(CCOC(COc1ccccc1)COc1ccccc1)C(C)C
inactive: HCT-15 colon 100% | HT29 colon 73.4% | SNB-75 CNS 70.9% | SNB-19 CNS 86.2% | U251 CNS 83.8% | PC-3 prostate 73.2% | SK-MEL-5 melanoma 86.8% | UACC-62 melanoma 78.6% | SK-MEL-28 melanoma 96.6%

COc1ccc(C2CC(c3cccc(Nc4ccncc4)c3)=NN2c2cc(Cl)cc(Cl)c2)cc1 (stereo not given)
inactive: SNB-75 CNS 65.9% | SNB-19 CNS 91% | PC-3 prostate 33.8% | SK-MEL-5 melanoma 67.5% | UACC-62 melanoma 99.6%
active: HCT-15 colon -67.5% | HT29 colon -17.5% | U251 CNS -34.4% | SK-MEL-28 melanoma -49.3%

Cc1ccccc1CNc1ccc(N2CCOCC2)cc1
inactive: HCT-15 colon 101% | HT29 colon 105% | SNB-75 CNS 92.7% | SNB-19 CNS 101% | U251 CNS 100% | PC-3 prostate 99.6% | SK-MEL-5 melanoma 99.5% | UACC-62 melanoma 94.8% | SK-MEL-28 melanoma 99.8%

S=c1[nH]cccc1-c1nnc2n1Nc1nc3ccccc3cc1CS2
inactive: HCT-15 colon 108% | HT29 colon 106% | SNB-75 CNS 82.8% | SNB-19 CNS 94.8% | U251 CNS 103% | PC-3 prostate 107% | SK-MEL-5 melanoma 97.4% | UACC-62 melanoma 91.2% | SK-MEL-28 melanoma 111%

COc1c(Cl)cc(Cl)c2ccc(C=C3C(=O)N(C)C(=O)N(C)C3=O)nc12
inactive: HCT-15 colon 103% | HT29 colon 105% | SNB-75 CNS 98.6% | SNB-19 CNS 92% | U251 CNS 110% | PC-3 prostate 99.4% | SK-MEL-5 melanoma 101% | UACC-62 melanoma 102% | SK-MEL-28 melanoma 109%

COc1ccc(C2CC(c3cccc(Nc4ccncc4)c3)=NN2c2ccccc2)cc1 (stereo not given)
active: HCT-15 colon -22.9% | HT29 colon -3.3% | U251 CNS 8.79% | SK-MEL-28 melanoma -88.3%
inactive: SNB-75 CNS 65.3% | SNB-19 CNS 84.3% | PC-3 prostate 37.3% | SK-MEL-5 melanoma 49.2% | UACC-62 melanoma 97%

COc1cc(NCC(C)(O)CN(CC(C)C)CC(C)C)c2nc(C)ccc2c1 (stereo not given)
inactive: HCT-15 colon 67.7% | HT29 colon 82% | SNB-75 CNS 81.4% | SNB-19 CNS 87.9% | U251 CNS 94.9% | PC-3 prostate 64.5% | SK-MEL-5 melanoma 86.4% | UACC-62 melanoma 68.3% | SK-MEL-28 melanoma 99.3%

Cc1c([N+](=O)[O-])cc(C(C)(C)C)cc1[N+](=O)[O-]
inactive: HCT-15 colon 105% | HT29 colon 87.2% | SNB-75 CNS 89.4% | SNB-19 CNS 102% | U251 CNS 95.4% | PC-3 prostate 95.3% | SK-MEL-5 melanoma 99.7% | UACC-62 melanoma 103% | SK-MEL-28 melanoma 99.2%

COc1ccc(C2=C(c3ccccc3)c3ccc(OC(C)=O)cc3OC2(C)C)cc1
inactive: HCT-15 colon 80.4% | HT29 colon 105% | SNB-75 CNS 118% | SNB-19 CNS 111% | U251 CNS 95.7% | PC-3 prostate 72.4% | SK-MEL-5 melanoma 93.1% | UACC-62 melanoma 83.5% | SK-MEL-28 melanoma 100%

CC(=O)c1c[nH]c2ccc(-c3ccnc(Nc4ccc(NC(=O)c5cccc(F)c5)c(CN5CCOCC5)c4)n3)cc12
active: HCT-15 colon 0.545% | HT29 colon 7.18% | SNB-75 CNS -56.1% | SNB-19 CNS 0.141% | U251 CNS 8.5% | PC-3 prostate -0.531% | SK-MEL-5 melanoma -74% | UACC-62 melanoma -41.2% | SK-MEL-28 melanoma 1.85%

NNC(=O)/C(=C\c1ccc([N+](=O)[O-])cc1)CC(=O)c1ccc(Cl)c(Cl)c1
inactive: HCT-15 colon 89.6% | HT29 colon 88.4% | SNB-75 CNS 63.3% | SNB-19 CNS 89.6% | U251 CNS 91.8% | PC-3 prostate 79.4% | SK-MEL-5 melanoma 93.6% | UACC-62 melanoma 73.8% | SK-MEL-28 melanoma 103%

CC1(C)CC[C@]2(C(=O)NCC#CCN3CCOCC3)CC[C@]3(C)C(=CC[C@@H]4[C@@]5(C)Cc6c([nH]c7ccccc67)C(C)(C)[C@@H]5CC[C@]43C)[C@@H]2C1
inactive: HCT-15 colon 93.5% | HT29 colon 83.5% | SNB-75 CNS 98.2% | SNB-19 CNS 93.1% | U251 CNS 87.9% | PC-3 prostate 58.6% | SK-MEL-5 melanoma 88.8% | UACC-62 melanoma 49.3% | SK-MEL-28 melanoma 67.7%

CN1C(=O)N(C)C2NC(N/N=C/c3ccccc3)=NC21 (stereo not given)
inactive: HCT-15 colon 103% | HT29 colon 111% | SNB-75 CNS 76.3% | SNB-19 CNS 102% | U251 CNS 101% | PC-3 prostate 95.6% | SK-MEL-5 melanoma 102% | UACC-62 melanoma 100% | LOX IMVI melanoma 96.5% | SK-MEL-28 melanoma 102%

Clc1cc(Cl)cc(N2N=C(c3cccc(Nc4ccncc4)c3)CC2c2ccc3c(c2)OCO3)c1 (stereo not given)
inactive: SNB-75 CNS 67.5% | SNB-19 CNS 81.9% | PC-3 prostate 28.7% | SK-MEL-5 melanoma 58.9% | UACC-62 melanoma 97.6%
active: HCT-15 colon -66.7% | HT29 colon 0.164% | U251 CNS -43.6% | SK-MEL-28 melanoma -82.4%

COc1ccc(Cl)cc1NC(=O)c1c(NC(=O)C(F)(F)C(F)(F)F)sc2c1CCCCC2
inactive: HCT-15 colon 14.9% | SNB-19 CNS 14.5% | LOX IMVI melanoma 17.6% | SK-MEL-28 melanoma 23.3%
active: HT29 colon 3.87% | SNB-75 CNS -9.76% | U251 CNS 7.27% | SK-MEL-5 melanoma -58.3% | UACC-62 melanoma 6.99%

Clc1ccc(C2CC(c3cccc(Nc4ccncc4)c3)=NN2c2ccc(Cl)cc2)cc1 (stereo not given)
inactive: SNB-75 CNS 70.7% | SNB-19 CNS 67.8% | SK-MEL-5 melanoma 33.8% | UACC-62 melanoma 98%
active: HCT-15 colon -71.6% | HT29 colon -5.47% | U251 CNS -49.7% | LOX IMVI melanoma -97.2% | SK-MEL-28 melanoma -92.3%

NC(=O)C1(N2CCCCC2)CCN(CCCC(=O)c2ccc(F)cc2)CC1
inactive: HCT-15 colon 93.6% | SNB-75 CNS 23.5% | SNB-19 CNS 32.3% | U251 CNS 23.2% | UACC-62 melanoma 29.3% | LOX IMVI melanoma 42.4% | SK-MEL-28 melanoma 51.7%
active: HT29 colon 5.09% | SK-MEL-5 melanoma 4.4%

CCOC(=O)c1c(SC)nn(-c2cc(=O)[nH]c3ccc(Br)cc23)c1N
inactive: HCT-15 colon 106% | HT29 colon 107% | SNB-75 CNS 94% | SNB-19 CNS 101% | U251 CNS 94.1% | SK-MEL-5 melanoma 101% | UACC-62 melanoma 102% | LOX IMVI melanoma 90.1% | SK-MEL-28 melanoma 117%

COc1ccc(C(=O)c2cc3c(N)c(C(=O)Nc4ccc(Cl)cc4)sc3nc2C)cc1
inactive: HCT-15 colon 55.9% | HT29 colon 54.2% | SNB-19 CNS 67% | U251 CNS 61.7% | SK-MEL-5 melanoma 85.2% | UACC-62 melanoma 78.6% | SK-MEL-28 melanoma 82.6%
active: SNB-75 CNS 4.28%

C[C@@H]1CN(Cc2ccc(/C=C/c3n[nH]c4ccc5nc(-c6cn[nH]c6C(F)(F)F)c6c(c5c34)CCCC6)cc2)C[C@H](C)O1
inactive: SNB-19 CNS 57.1% | U251 CNS 46.1% | SK-MEL-5 melanoma 40.3% | UACC-62 melanoma 44.3% | SK-MEL-28 melanoma 40.6%
active: HCT-15 colon 7.35% | HT29 colon 7.17% | SNB-75 CNS -4.9% | LOX IMVI melanoma 8.23%

CCOC(=O)N1CCc2c(sc3nc4nc[nH]n4c(=O)c23)C1
inactive: HCT-15 colon 102% | HT29 colon 100% | SNB-75 CNS 89.4% | SNB-19 CNS 106% | U251 CNS 100% | SK-MEL-5 melanoma 104% | UACC-62 melanoma 98.8% | LOX IMVI melanoma 94.6% | SK-MEL-28 melanoma 115%

Cc1c2c(cc[n+]1Cc1ccccc1)c1ccc(OCC3CCCCC3)cc1n2CC1CCCCC1
active: HCT-15 colon -81.7% | HT29 colon -79% | SNB-75 CNS -87.3% | SNB-19 CNS -90.7% | U251 CNS -92.5% | SK-MEL-5 melanoma -100% | UACC-62 melanoma -94% | LOX IMVI melanoma -95.6% | SK-MEL-28 melanoma -95.8%

COc1ccc(C(O)c2cc3c(N)c(C(=O)Nc4ccc(Cl)cc4)sc3nc2C)cc1 (stereo not given)
inactive: HCT-15 colon 12.3% | SNB-19 CNS 37.2% | U251 CNS 20.2% | SK-MEL-5 melanoma 15.4% | UACC-62 melanoma 17.3% | LOX IMVI melanoma 29.2% | SK-MEL-28 melanoma 59.6%
active: HT29 colon -6.54% | SNB-75 CNS -22.5%

COC(=O)C(c1ccccc1)C(CC(=O)c1ccccc1)c1ccccc1 (stereo not given)
inactive: HCT-15 colon 97.1% | HT29 colon 79.1% | SNB-75 CNS 83.2% | SNB-19 CNS 101% | U251 CNS 92.2% | SK-MEL-5 melanoma 82.1% | UACC-62 melanoma 88.7% | LOX IMVI melanoma 82.7% | SK-MEL-28 melanoma 91.8%

O=C(O)c1ccc[n+](CC(=O)N2CCN(c3cc4c(cc3F)c(=O)c(C(=O)O)cn4C3CC3)CC2)c1
inactive: HCT-15 colon 73.4% | HT29 colon 92.9% | SNB-75 CNS 79.4% | SNB-19 CNS 87.1% | U251 CNS 74.7% | SK-MEL-5 melanoma 91.7% | UACC-62 melanoma 48.9% | LOX IMVI melanoma 30.2% | SK-MEL-28 melanoma 60.4%

O=C1Nc2c(ccc(Cl)c2Cl)/C1=C/c1ccc(F)cc1
inactive: HCT-15 colon 80.6% | HT29 colon 91% | SNB-75 CNS 76.1% | SNB-19 CNS 73.5% | U251 CNS 92.8% | SK-MEL-5 melanoma 86.8% | UACC-62 melanoma 79.6% | LOX IMVI melanoma 81.2% | SK-MEL-28 melanoma 115%

CC(=O)OCCCCCNc1ccccc1
inactive: HCT-15 colon 107% | HT29 colon 99.2% | SNB-75 CNS 103% | SNB-19 CNS 107% | U251 CNS 100% | SK-MEL-5 melanoma 106% | UACC-62 melanoma 106% | LOX IMVI melanoma 100% | SK-MEL-28 melanoma 106%

CCCCCCCCCCN=C(N)N=C(N)N
inactive: HCT-15 colon 71.1% | HT29 colon 41.6% | SNB-19 CNS 38.7% | U251 CNS 34.8% | UACC-62 melanoma 37.2% | LOX IMVI melanoma 47.3% | SK-MEL-28 melanoma 63.3%
active: SNB-75 CNS 3.65% | SK-MEL-5 melanoma 4.63%

c1ccc(-c2nn(-c3ccccc3)[n+](-c3cccc4ccccc34)n2)cc1
active: SK-MEL-5 melanoma -30.2% | UACC-62 melanoma -2.14%
inactive: HCT-15 colon 103% | HT29 colon 12.1% | SNB-75 CNS 48.4% | SNB-19 CNS 24.9% | U251 CNS 17.7% | LOX IMVI melanoma 12.7% | SK-MEL-28 melanoma 41.2%

O=C1/C(=C\c2cn(Cc3ccccc3)c3ccc(Br)cc23)c2ccccc2N1c1c(Cl)cccc1Cl
inactive: HCT-15 colon 102% | HT29 colon 101% | SNB-75 CNS 76.4% | SNB-19 CNS 90.9% | U251 CNS 96.4% | SK-MEL-5 melanoma 104% | UACC-62 melanoma 98.4% | LOX IMVI melanoma 88.8% | SK-MEL-28 melanoma 107%
